Drawing on PubChem BioAssay (EPA / NIEHS), this text covers AC50 and outcome for 30 compounds.

The target of experiment [1] is chicken Estrogen Receptor (ESR1), ESR1 (gene 396099) (UniProt P06212). Put plainly: ATG_chERa_XSP1: Attagene TRANS-FACTORIAL Multi-Species (XSP1) HepG2 Assay for chicken Estrogen Receptor (ESR1) (AID 2283779). In short, it runs like this:
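Read-out: fluorescent reporter mRNA fragments resolved by capillary electrophoresis after RT-PCR and HpaI digestion. Transfected HepG2 cells carried chimeric NR-Gal4 constructs, were dosed 24 h with 3 nM 6-alpha-fluorotestosterone added, and activity was fitted upward relative to DMSO.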

The subject of experiment [2] is turtle Estrogen Receptor (ESR1), gene 101933533. Put plainly: ATG_trERa_XSP1: Attagene TRANS-FACTORIAL Multi-Species (XSP1) HepG2 Assay for turtle Estrogen Receptor (ESR1) (AID 2283781). How it is done:
ATG_XSP1_multi-species_TRANS is a cell-based, multiplexed assay created by modifying the existing Attagene TRANS-FACTORIAL system to include a panel of nuclear receptors from some or all the following species: human (Homo sapiens), mouse (Mus musculus), frog (Xenopus laevis), zebrafish (Danio rerio), chicken (Gallus gallus), and turtle (Chrysemys picta). The ECOTOX-FACTORIAL format uses HepG2, a human liver cell line, with measurements taken at 24 hours after chemical dosing in a 24-well plate. Xsp1 included 3 nM 6-alpha-fluorotestosterone to partially stimulate the androgen receptor.ATG_trERa_XSP1 is one of 29 assay components measured or calculated from the ATG_XSP1_multi-species_TRANS assay. It is designed to make measurements of mRNA induction, a form of inducible reporter, as detected with fluorescence intensity signals by Reverse transcription polymerase chain reaction (RT-PCR) and Capillary electrophoresis technology.The assay endpoint ATG_trERa_XSP1 was analyzed in the positive analysis fitting direction relative to DMSO as the negative control and baseline of activity. […] Furthermore, this assay endpoint can be referred to as a primary readout, because this assay has produced multiple assay endpoints where this one serves a reporter gene function. […]

For experiment [3], the target named is Estrogen receptor beta (Homo sapiens) (UniProt Q92731). Put plainly: ATG_hERb_XSP1: Attagene TRANS-FACTORIAL Multi-Species (XSP1) HepG2 Assay for human Estrogen Receptor (ESR2) (AID 2283788). The method in brief:
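Transient MRTU transfection of HepG2; ERβ–GAL4 TRANS format; 24 h dosing; 3 nM 6α-fluorotestosterone co-added; RNA → RT-PCR → 6-FAM primer extension → CE; activity vs DMSO.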

Experiment [4] addresses GAL4 Transcription Factor (Internal Marker), GAL4 (gene 855828) (UniProt P04386). Put plainly: ATG_GAL4_XSP1: Attagene TRANS-FACTORIAL Multi-Species (XSP1) HepG2 Assay for GAL4 Transcription Factor (Internal Marker) (AID 2283789). The method in brief: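 This background-control endpoint measures GAL4-driven reporter mRNA via RT-PCR and capillary electrophoresis of labelled fragments. Transiently transfected HepG2 cells were treated 24 h, with 3 nM 6-alpha-fluorotestosterone included, and gain-of-signal was fitted against DMSO.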

The nature of experiment [5]: ATG_M_06_XSP1: Attagene TRANS-FACTORIAL Multi-Species (XSP1) HepG2 Assay for M06 Transcription Factor (Internal Marker) (AID 2283790). The method in brief:
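This background-control readout tracks M06 reporter mRNA, measured by RT-PCR and capillary electrophoresis. HepG2 cells transiently carrying the GAL4-UAS reporter panel were dosed for 24 h with 3 nM 6-alpha-fluorotestosterone added for partial AR stimulation; increases were scored relative to DMSO.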

Experiment [6] is described as follows: ATG_M_61_XSP1: Attagene TRANS-FACTORIAL Multi-Species (XSP1) HepG2 Assay for M61 Transcription Factor (Internal Marker) (AID 2283797). In short, it runs like this:
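Background-control readout: reporter transcripts measured by RT-PCR and capillary electrophoresis 24 h after dosing transiently transfected HepG2 multi-reporter cells, with 3 nM 6-alpha-fluorotestosterone present. Fitted in the positive direction relative to DMSO.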

Experiment [7] in a line: ACEA_ER_AUC_viability: ACEA Biosciences xCELLigence Real-Time Cell Analysis on Estrogen Receptor Agonism for Viability (AID 2283782).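 Note: hit means loss of impedance signal meaning reduced cell growth or viability.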 The method in brief: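 Read-out: real-time electrical impedance (RT-CES) area under curve, loss of signal taken as reduced viability, normalized to DMSO baseline. T-47D cells, charcoal-stripped serum medium, compounds up to 100 uM final, continuous exposure, 80 h.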

A short description of experiment [8]: STM_H9_NormalizedViability: Cytotoxicity Assessment at 120 hours in the Stemina devTOX quickPredict H9 human embryonic stem cell (hESC)-based Assay (AID 2283784). In short, it runs like this:
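Viability endpoint: background-corrected CellTiter-Fluor RFU expressed relative to the 0.1% DMSO mean on each plate. Undifferentiated H9 cells were treated with daily re-dosing and media change, and loss of signal was fitted.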

The target of experiment [9] is AR (gene 367) (UniProt P10275). Put plainly: ACEA_AR_agonist_80hr: ACEA Biosciences xCELLigence Real-Time Cell Analysis on Androgen Receptor Agonism for Proliferation (AID 2283783).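 Note: hits increase impedance growth signal above DMSO baseline.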 The method in brief:
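Impedance (RT-CES) growth signal at 80 h post-dose; 22Rv1 cells, 8-pt 1:4 series, top 100 uM final, DMSO ≤0.5%; duplicate plates; gain-of-signal fit relative to DMSO baseline.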

For experiment [10], the target named is AR (gene 367) (UniProt P10275). Put plainly: ACEA_AR_antagonist_80hr: ACEA Biosciences xCELLigence Real-Time Cell Analysis on Androgen Receptor Antagonism for Proliferation (AID 2283787).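 Note: 22Rv1 human prostate cancer cells with growth followed by electrical impedance; hits lower the impedance growth signal relative to DMSO.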 In short, it runs like this:
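Measures real-time proliferation of 22Rv1 prostate cancer cells by electrode impedance at 80 hours after dosing. Test articles ran at eight concentrations (1:4 steps, top 100 uM final) in biological duplicate.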

The structures appear in SMILES notation. Results filed as inconclusive are left out. Activity calls are given as the source filed them. Rule for the calls: active = hit-call score of the fitted dose curve at least 0.9, where 1 is the maximum; inconclusive = response in the unintended direction; inactive = score below 0.9.

AR (gene 367), sequence (P10275 whole entry, looked up): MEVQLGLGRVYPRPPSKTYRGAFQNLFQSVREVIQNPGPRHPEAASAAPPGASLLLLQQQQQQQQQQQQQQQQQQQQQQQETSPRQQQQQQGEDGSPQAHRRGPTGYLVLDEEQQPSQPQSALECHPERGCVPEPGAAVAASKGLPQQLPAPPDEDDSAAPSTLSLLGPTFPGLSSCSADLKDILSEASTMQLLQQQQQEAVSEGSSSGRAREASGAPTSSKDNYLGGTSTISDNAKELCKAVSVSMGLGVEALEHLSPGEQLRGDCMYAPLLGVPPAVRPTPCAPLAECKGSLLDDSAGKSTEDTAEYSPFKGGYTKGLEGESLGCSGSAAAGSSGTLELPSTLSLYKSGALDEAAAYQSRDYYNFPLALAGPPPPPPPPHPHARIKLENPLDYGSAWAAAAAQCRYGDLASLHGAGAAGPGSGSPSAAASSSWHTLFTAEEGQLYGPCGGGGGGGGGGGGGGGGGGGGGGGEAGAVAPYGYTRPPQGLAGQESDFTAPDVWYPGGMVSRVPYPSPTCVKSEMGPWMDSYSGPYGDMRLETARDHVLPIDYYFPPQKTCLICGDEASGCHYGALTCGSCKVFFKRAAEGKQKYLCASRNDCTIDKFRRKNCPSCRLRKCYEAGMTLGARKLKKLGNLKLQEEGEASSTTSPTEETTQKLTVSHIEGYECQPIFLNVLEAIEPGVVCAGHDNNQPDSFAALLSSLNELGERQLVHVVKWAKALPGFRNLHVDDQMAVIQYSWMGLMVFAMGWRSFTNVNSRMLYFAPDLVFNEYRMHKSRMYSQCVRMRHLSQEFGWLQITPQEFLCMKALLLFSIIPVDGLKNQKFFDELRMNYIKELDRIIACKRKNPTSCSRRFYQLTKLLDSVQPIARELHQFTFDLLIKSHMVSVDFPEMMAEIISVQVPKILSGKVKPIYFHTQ
GAL4 Transcription Factor (Internal Marker), GAL4 (gene 855828), sequence (P04386 whole entry, looked up, the tested form may be a part): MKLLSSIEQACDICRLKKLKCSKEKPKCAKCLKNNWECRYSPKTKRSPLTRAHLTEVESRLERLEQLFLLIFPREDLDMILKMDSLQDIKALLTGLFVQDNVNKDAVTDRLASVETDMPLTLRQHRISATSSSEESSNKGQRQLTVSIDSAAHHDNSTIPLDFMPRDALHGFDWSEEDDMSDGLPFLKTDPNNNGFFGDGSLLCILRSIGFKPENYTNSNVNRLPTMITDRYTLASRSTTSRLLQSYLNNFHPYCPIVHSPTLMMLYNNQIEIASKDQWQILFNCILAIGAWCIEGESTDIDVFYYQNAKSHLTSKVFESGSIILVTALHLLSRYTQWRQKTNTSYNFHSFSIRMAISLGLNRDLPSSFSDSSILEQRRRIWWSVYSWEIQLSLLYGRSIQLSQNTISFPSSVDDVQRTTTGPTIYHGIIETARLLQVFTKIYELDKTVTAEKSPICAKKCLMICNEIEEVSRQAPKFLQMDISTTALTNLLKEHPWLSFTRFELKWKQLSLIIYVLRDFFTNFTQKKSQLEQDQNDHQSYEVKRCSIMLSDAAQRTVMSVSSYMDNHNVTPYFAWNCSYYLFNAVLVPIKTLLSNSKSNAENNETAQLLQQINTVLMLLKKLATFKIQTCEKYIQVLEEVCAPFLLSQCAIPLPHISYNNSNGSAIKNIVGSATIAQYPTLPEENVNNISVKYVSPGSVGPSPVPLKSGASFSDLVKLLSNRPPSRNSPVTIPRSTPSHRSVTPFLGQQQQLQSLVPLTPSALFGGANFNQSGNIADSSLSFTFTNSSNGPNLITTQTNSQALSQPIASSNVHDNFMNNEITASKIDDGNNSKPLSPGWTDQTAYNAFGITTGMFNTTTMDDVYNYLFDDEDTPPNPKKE
Estrogen receptor beta (Homo sapiens), sequence (Q92731 whole entry, looked up, the tested form may be a part): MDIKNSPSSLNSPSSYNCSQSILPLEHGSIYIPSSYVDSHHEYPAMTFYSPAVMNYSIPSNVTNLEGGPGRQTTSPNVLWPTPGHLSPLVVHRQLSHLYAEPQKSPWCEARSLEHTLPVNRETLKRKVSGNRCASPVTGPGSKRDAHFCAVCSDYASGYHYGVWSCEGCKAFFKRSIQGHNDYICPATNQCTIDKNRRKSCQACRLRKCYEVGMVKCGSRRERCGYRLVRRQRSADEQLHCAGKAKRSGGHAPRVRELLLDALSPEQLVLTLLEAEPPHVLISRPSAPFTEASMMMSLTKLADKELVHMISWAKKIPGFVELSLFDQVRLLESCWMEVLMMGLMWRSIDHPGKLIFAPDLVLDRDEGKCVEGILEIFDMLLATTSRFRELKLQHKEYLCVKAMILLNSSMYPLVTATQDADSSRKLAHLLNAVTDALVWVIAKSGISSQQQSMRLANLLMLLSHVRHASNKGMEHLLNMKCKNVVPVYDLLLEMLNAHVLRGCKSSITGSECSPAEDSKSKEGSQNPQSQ
chicken Estrogen Receptor (ESR1), ESR1 (gene 396099), sequence (P06212 whole entry, looked up, the tested form may be a part): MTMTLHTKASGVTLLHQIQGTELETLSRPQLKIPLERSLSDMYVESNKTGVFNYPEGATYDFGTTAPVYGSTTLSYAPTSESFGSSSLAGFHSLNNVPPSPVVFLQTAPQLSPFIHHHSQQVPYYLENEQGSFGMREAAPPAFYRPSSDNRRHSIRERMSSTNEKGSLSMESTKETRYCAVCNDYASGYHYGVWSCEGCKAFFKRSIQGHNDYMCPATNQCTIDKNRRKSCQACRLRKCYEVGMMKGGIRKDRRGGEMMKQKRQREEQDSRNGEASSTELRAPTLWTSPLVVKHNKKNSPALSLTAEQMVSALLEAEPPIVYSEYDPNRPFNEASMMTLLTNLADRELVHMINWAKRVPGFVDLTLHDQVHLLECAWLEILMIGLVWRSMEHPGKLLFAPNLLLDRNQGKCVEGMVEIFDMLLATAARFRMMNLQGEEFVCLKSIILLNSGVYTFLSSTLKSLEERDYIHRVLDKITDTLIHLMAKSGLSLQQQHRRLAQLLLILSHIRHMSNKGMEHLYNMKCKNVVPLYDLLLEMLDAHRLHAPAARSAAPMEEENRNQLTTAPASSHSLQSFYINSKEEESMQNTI

By AC50 is commonly meant the concentration at which the activity in the assay is half-maximal. Take `C[C@]12CC[C@@H]3c4ccc(O)cc4CC[C@H]3[C@@H]1C[C@@H](O)[C@@H]2O`: the half-maximal activity concentration (AC50) in [1] was 22.7 nM (active); in experiment [2], 17.2 nM (active); in [3] it was 10.5 nM (active). Moreover, the compound was classed as inactive in [4], in [5] and in experiment [6]. As for `CN(CCO)S(=O)(=O)C(F)(F)C(F)(F)C(F)(F)C(F)(F)C(F)(F)C(F)(F)C(F)(F)C(F)(F)F`, the outcome in experiment [7] was inactive. Take `CC(C)(C)c1ccc(O)c(O)c1`: the results for the AC50 in [7] and in experiment [8] were 23.4 µM (active) and 86.5 µM (active), respectively.

Consider `C=Cc1ccc(O)c(OC)c1`, for which the compound was called inactive in experiment [7]. For the same compound, the half-maximal activity concentration (AC50) in experiment [8] was 77.6 µM (active). Take `NC(=NCCCCCCN=C(N)/N=C(\N)Nc1ccc(Cl)cc1)/N=C(\N)Nc1ccc(Cl)cc1`: the result with AR (gene 367) [9] was inactive. For the same compound, the AC50 with AR (gene 367) [10] was 9.25 µM (active). As for `OCC(CO)(CBr)CBr`, in [8], the result was inactive.

On to `Cn1sccc1=O`, for which, in [8], the outcome was inactive.

Turning to `CN(Cc1cnc2nc(N)nc(N)c2n1)c1ccc(C(=O)N[C@@H](CCC(=O)O)C(=O)O)cc1`, in the experiment with AR (gene 367) [9], the result was inactive. The AC50 in experiment [8] is 0.0867 µM (active); in the experiment with AR (gene 367) [10] it was 0.39 µM (active). Turning to `CC(=O)Nc1ccc(O)cc1`, the outcome with AR (gene 367) [10] was inactive. As for `CCCCc1oc2ccccc2c1C(=O)c1cc(I)c(OCCN(CC)CC)c(I)c1`, the AC50 in experiment [8] was 4.41 µM (active).

Turning to `NS(=O)(=O)O`, the compound was classed as inactive in experiment [7]. For `Cc1cc(C(=C2C=CC(=Nc3ccc(S(=O)(=O)O)cc3)C=C2)c2ccc(Nc3ccc(S(=O)(=O)O)cc3)cc2)cc(S(=O)(=O)O)c1N`, the result (in [7]; with AR (gene 367) [10]) was inactive. Regarding `CN(C)CCOC(c1ccccc1)c1ccccc1`, the AC50 in experiment [7] is 50 µM (active); in experiment [8], 8.23 µM (active). Also, the call with AR (gene 367) [9] was inactive.

Take `O=C(c1ccccc1)c1ccccc1`: the call (in the experiment with AR (gene 367) [9]; in experiment [8]; with AR (gene 367) [10]) was inactive. As to `CCCCCCC(C)(C)C(=O)O`, the outcome (in experiment [7]; with AR (gene 367) [9]) was inactive. With `O=C(CCCN1CCC(O)(c2ccc(Cl)cc2)CC1)c1ccc(F)cc1`, the call in [7] and in experiment [8] was inactive. As to `CCOC(OCC)C(=O)c1ccccc1`, the outcome in experiment [7] was inactive.

Take `CC(O)COc1ccccc1` (configuration not stated): the compound was called inactive (in [7]; with AR (gene 367) [10]). For the compound `CCCCC(CC)C(=O)O` (configuration not stated), the outcome in [8] was inactive.

As for `CC1=CC(=O)c2ccccc2C1=O`, the outcome in experiment [8] was inactive. Regarding `Cc1ccc(C)c(S(=O)(=O)O)c1`, in [7], the outcome was inactive. `CC(C)[C@@H]1CC[C@@H](C)C[C@H]1O`: the compound was classed as inactive in experiment [7]. For the same compound, the AC50 in the experiment with AR (gene 367) [10] was 0.48 µM (active). With `COc1cc([N+](=O)[O-])ccc1N`, the AC50 with AR (gene 367) [10] was 2.99 µM (active). For the compound `Oc1c(Cl)cc(Cl)cc1Sc1cc(Cl)cc(Cl)c1O`, the result in experiment [8] was inactive. For the compound `O=S(=O)(O)c1ccccc1`, the outcome in experiment [7] was inactive.

Take `CCCCCCCCCC=CCC1CC(=O)OC1=O` (configuration not stated): in the experiment with AR (gene 367) [10], the compound was called inactive. Turning to `CNNCc1ccc(C(=O)NC(C)C)cc1`, the outcome in experiment [7] was inactive. For the compound `CCCCCCc1ccc(N)cc1`, the AC50 in [7] is 50 µM (active). The outcome with AR (gene 367) [9] and with AR (gene 367) [10] was inactive. On to `Cc1[nH]nc2c1N=C(c1ccccc1Cl)c1cc([N+](=O)[O-])ccc1N2`, for which the AC50 in [8] was 1.99 µM (active).

Turning to `CCCCc1ccc2ccccc2c1S(=O)(=O)O`, the outcome (in experiment [7]; in the experiment with AR (gene 367) [10]) was inactive.
